HT1080NT lethal – qHTS for induction of synthetic lethality in tumor cells producing 2HG: qHTS for the HT-1080-NT fibrosarcoma cell line; 1.6% of 360,000 active; Potency, µM (highest dose often 46.1 µM), hits mostly cytotoxic; HT-1080-NT fibrosarcoma viability, CellTiter-Glo ATP luminescence, 48 h;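 further: NT is the 2HG producing partner of a matched IDH1 knockdown line; nearly all actives have a fitted effect of over 55% in size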
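Read-out is CellTiter-Glo luminescence after 10 minutes at room temperature, following 48 hours' compound treatment of HT-1080-NT cells (750 cells/well, RPMI, 5% FBS, 37 degrees C).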
TDP1 cell CPT – qHTS for Inhibitors of human tyrosyl-DNA phosphodiesterase 1 (TDP1): qHTS in cells in presence of CPT | chicken DT40 Tdp1-/-;hTDP1 cells + 20 nM CPT, ATP luminescence, 48 h | Potency, µM (doses to about 46.2 µM), usual class: inhibitors | 12% of 420,000 active | AID 686979, 2013; further: nearly all actives have a fitted effect of over 55% in size
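Chicken DT40 Tdp1-/- cells complemented with human TDP1, 400 cells/well, exposed to compounds plus 20 nM camptothecin for at least 48 h at 37 C; viability read as ATP content by CellTiter-Glo luminescence.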
DT40 TDP1 no CPT – qHTS for Inhibitors of human tyrosyl-DNA phosphodiesterase 1 (TDP1): qHTS in cells in absence of CPT | 15% of 420,000 active | DT40 Tdp1-/- hTDP1 cells, no CPT, ATP luminescence, 48 h | Potency, µM (doses to about 46.2 µM), actives largely listed as inhibitors; further: nearly all actives have a fitted effect of over 55% in size
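Cells were dispensed at 400 per well, compounds added by pin tool, plates incubated ≥48 hr at 37 °C, then CellTiter-Glo added for 30 min at room temperature before luminescence reading. Line: DT40 Tdp1-/- complemented with hTDP1; camptothecin omitted.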
HT1080 IDH1KD tx – qHTS for induction of synthetic lethality in tumor cells producing 2HG: qHTS for the HT-1080-IDH1KD cell line | HT-1080 IDH1 knockdown viability, ATP luminescence, 48 h | Potency, µM (highest dose often 46.1 µM), usual class: cytotoxic | 2% of 360,000 active
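In this qHTS, HT-1080 cells depleted of IDH1 are exposed for 48 h at 37 °C to compound titrations. Toxicity is scored from CellTiter-Glo luminescence, with DMSO as full viability and medium alone as none.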
ELG1 DNA repair – qHTS screen for small molecules that inhibit ELG1-dependent DNA repair in human embryonic kidney (HEK293T) cells expressing luciferase-tagged ELG1; HEK293T ELG1-luciferase reporter, luminescence, 16 h; DNA damage induced by 5-fluorouridine; Potency, µM (titrated, usually from 46.1 µM), usual class: inhibitors; 2.3% of 330,000 active; further: nearly all actives have a fitted effect of over 55% in size
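DMSO vehicle served as the neutral condition. Each well held 2,000 cells given 5-fluorouridine plus compound; after 16 hr at 37 °C/5% CO2, ONE-Glo was added and luciferase measured 30 min later.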
IL-1B inflam inh – qHTS for Inhibitors of Inflammasome Signaling: IL-1-beta AlphaLISA Primary Screen | THP-1 LPS/ATP IL-1B secretion, AlphaLISA, 16 h; stronger effect = lower value | activity change, % at 57.5 µM | 4.7% of 360,000 active; in the data active means activity change below about -50%; inconclusive means mostly about -30% to -49%
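Secreted IL-1B measured by AlphaLISA bead assay after 16 h compound exposure of THP-1 cells; compounds (final up to 57.5 uM) added 1 h before LPS (250 ng/mL) and ATP (1.25 mM) stimulation; lower signal means less secretion.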
Large screens that a line does not name were inactive. The list is not random: actives were taken first. Their share in the collection is about 19%. Unless noted, the call rests on the fitted dose curve; in most records, active means well fitted curve in the direction sought with a large enough effect; inconclusive means small, poorly fitted or top-dose-only effect, or another doubt; inactive means no such curve, though single readings can be large; an effect the other way counts as inactive or inconclusive.

CC(C)NC(=O)N(C)C[C@@H]1OCc2cnnn2CCCC(=O)N([C@@H](C)CO)C[C@H]1C	none (no result: ELG1 DNA repair)
Nc1c(C(=O)Nc2ccccc2F)sc2nc(-c3cccnc3)ccc12	HT1080NT lethal inconclusive, DT40 TDP1 no CPT inconclusive, HT1080 IDH1KD tx 13µM, ELG1 DNA repair inconclusive
O=[N+]([O-])c1c(C(Cl)Cl)nn(-c2ccccc2)c1N1CCCC1	TDP1 cell CPT 20.6µM, DT40 TDP1 no CPT inconclusive, HT1080 IDH1KD tx inconclusive
CCCCCCc1cc2cc(C(=O)Nc3ccccc3OC)c(=O)oc2cc1O	TDP1 cell CPT 16µM, DT40 TDP1 no CPT 16µM
Cc1nc2c(c(C)nn2-c2ccccc2)c(C)c1CCC(=O)Nc1ccccc1	none (no result: HT1080NT lethal, HT1080 IDH1KD tx, ELG1 DNA repair, IL-1B inflam inh)
O=C(NC(c1ccc(Cl)cc1)c1ccsc1)C1CCN(CCOc2ccc(Cl)cc2)CC1 (stereo unspecified)	HT1080NT lethal inconclusive, TDP1 cell CPT inconclusive, DT40 TDP1 no CPT inconclusive, HT1080 IDH1KD tx inconclusive, IL-1B inflam inh -68 (no result: ELG1 DNA repair)
O=C(NCCCN1CCOCC1)c1nn(-c2ccccc2)c(=O)c2ccccc12	none
CC(C)(C)c1cc(CCC(=O)NNC(=O)c2ccco2)cc(C(C)(C)C)c1O	DT40 TDP1 no CPT inconclusive
COc1ccc(OC)c(CN2CCCC(C(=O)c3ccccc3SC)C2)c1 (stereo unspecified)	HT1080NT lethal inconclusive, TDP1 cell CPT 13µM, DT40 TDP1 no CPT 9.2µM, HT1080 IDH1KD tx inconclusive, ELG1 DNA repair inconclusive, IL-1B inflam inh -68
COc1ccc2c(C)cc(N3CCCCCC3)nc2c1	TDP1 cell CPT inconclusive, DT40 TDP1 no CPT inconclusive, IL-1B inflam inh -67
Cn1c(-n2cccc2)c(-c2c(-c3ccc(F)cc3)[nH]c3c2c(=O)[nH]c(=O)n3C)c(=O)[nH]c1=O	none (no result: HT1080NT lethal, HT1080 IDH1KD tx, ELG1 DNA repair, IL-1B inflam inh)
CC(C)(C)c1ccc(Cn2nnc3c(=O)[nH]c(C4CCN(C(=O)Cc5cccs5)CC4)nc32)cc1	HT1080NT lethal inconclusive, TDP1 cell CPT inconclusive, DT40 TDP1 no CPT 21µM, HT1080 IDH1KD tx inconclusive, ELG1 DNA repair inconclusive
COc1ccc(C)cc1NC(=O)CSc1nnc(-c2ccc(OC)c(OC)c2)n1N	none
O=C(Nc1nnc(S(=O)(=O)N2CCOCC2)s1)c1ccc(Cl)cc1	TDP1 cell CPT inconclusive, DT40 TDP1 no CPT inconclusive
COC(=O)c1ccc(NC(=S)NC2CC3CCC2C3)cc1 (stereo unspecified)	HT1080NT lethal inconclusive, TDP1 cell CPT 18µM, DT40 TDP1 no CPT 21µM, HT1080 IDH1KD tx inconclusive, ELG1 DNA repair inconclusive
CCN(CC)C(=O)CSc1nc2c(c(=O)n(C)c(=O)n2C)n1Cc1ccccc1	none (no result: HT1080NT lethal, HT1080 IDH1KD tx, ELG1 DNA repair, IL-1B inflam inh)
COc1ccc(Cc2c(-c3ccccc3)nc3c(C)cc(Br)cn23)c(C)c1	TDP1 cell CPT 16µM, DT40 TDP1 no CPT inconclusive, HT1080 IDH1KD tx inconclusive (no result: ELG1 DNA repair)
Cn1ncc2c(NCCc3ccccc3)nc(Cl)nc21	TDP1 cell CPT 23.1µM, DT40 TDP1 no CPT 20.6µM (no result: ELG1 DNA repair)
Cc1onc(-c2c(F)cccc2Cl)c1C(=O)OCC(=O)N(C)c1ccccc1	TDP1 cell CPT 1.3µM, DT40 TDP1 no CPT 0.92µM (no result: ELG1 DNA repair)
O=C(CN1CCCCC1)N1CCc2ccccc21	none
COc1ccc(-c2ccnc3c2c(=O)n(C)c(=O)n3C)cc1OC	TDP1 cell CPT inconclusive (no result: HT1080NT lethal, HT1080 IDH1KD tx, ELG1 DNA repair, IL-1B inflam inh)
CCOc1cc(/C=C/c2cccc[n+]2C)ccc1OCC(=O)Nc1ccc(C)cc1	TDP1 cell CPT 21µM, DT40 TDP1 no CPT 16µM, IL-1B inflam inh -71

Bioassay records from PubChem.
